Bioassay records as filed in PubChem BioAssay.
Ecoli rRNA inh: inhibits bacterial ribosomal RNA function over humanized ribosomes | E. coli WT GFP vs humanized-ribosome RFP mutants, fluorescence, 24 h; active compounds read low; DMSO median 0, no signal -100 | GFP signal change (wild-type ribosome), % (concentration not given with the values) | AID 720706 | 350,000 tested, 1.6% active;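 active = significant combined selectivity score with lowered wild-type GFP, culture density cut under 30%, mutant RFP and density less affected; inactive = any of these conditions unmet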
EWS-Fli inh: blocks EWS/Fli oncoprotein-driven transcription. A673 NR0B1-luciferase reporter, viability-normalised. inhibition, % at 12.6 µM. 350,000 tested, 0.67% active;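 active = mean inhibition of at least 50% after viability correction, with every replicate also passing that limit; inconclusive = mean reaches 50% but only one of two replicates passes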;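 note: firefly luciferase signal divided by Alamar Blue viability fluorescence both relative to DMSO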
PGC1a acetyl inh: PGC1a acetylation modulation, inhibitor mode; U2OS PGC1a acetylation, AlphaScreen anti-acetyl-lysine; with virally co-expressed GCN5 acetyltransferase; inhibition, % at 15.6 µM; 350,000 tested, 0.17% active; AID 651687;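 active = every replicate shows inhibition of at least 40%; inconclusive = mean inhibition at least 40% but some replicate below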;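 note: 0% = neutral control wells and 100% = positive control wells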
LGR2 inh: inhibitors of bursicon-induced Drosophila LGR2 receptor cAMP signaling. 380,000 tested, 0.35% active. inhibition, % at 9.99 µM. HEK293 LGR2, CRE-luciferase, bursicon-stimulated, 4 h;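 active = drop in luminescence signal, shown as inhibition above about 50% in the replicate tests, limit read from the data, passing the limit was not always enough; inconclusive = probably only some replicates passing the limit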;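 note: agonist challenge used bursicon conditioned medium at about half maximal strength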
PAX8 reporter: lowers PAX8-driven luciferase in RMG-I cells; RMG-I TPO-luciferase reporter, SteadyGlo, 24 h; inhibition, % at 12.6 µM; 360,000 tested, 1.2% active;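 active = mean replicate inhibition at least 60% with every replicate also reaching 60%; inconclusive = only one of the two criteria is met; inactive = mean below 60% and not all replicates reaching 60%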;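 note: luciferase light reporting Pax8 driven TPO promoter activity; plate controls were median of neutral control wells for no effect and mitoxantrone controls for full effect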
SIRT5 block: inhibitors of human sirtuin-5 desuccinylase | inhibition, % at 15 µM | AID 652115 | 330,000 tested, 1.1% active | Purified SirT5, succinyl-peptide AMC, trypsin-coupled fluorescence; in the data active = inhibition above about 15%; inconclusive = no clear call, values can overlap the other calls
Target sequence (Q9NXA8 whole entry, looked up): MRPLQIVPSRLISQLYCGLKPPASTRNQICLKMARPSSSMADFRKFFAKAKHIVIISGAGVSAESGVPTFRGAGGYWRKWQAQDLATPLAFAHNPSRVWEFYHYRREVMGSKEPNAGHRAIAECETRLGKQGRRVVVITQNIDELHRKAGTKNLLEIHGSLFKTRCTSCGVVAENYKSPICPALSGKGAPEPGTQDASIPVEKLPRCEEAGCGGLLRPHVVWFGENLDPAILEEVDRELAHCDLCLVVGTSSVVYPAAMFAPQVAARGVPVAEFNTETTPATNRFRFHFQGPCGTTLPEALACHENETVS
The depositor's hits bear a star; ? = inconclusive; . = no result given; ! = not confirmed by another sample. Only some compounds are listed: those with a hit (about 3.4% of all), similar ones and a draw of the others.

SMILES	Ecoli rRNA inh	EWS-Fli inh	PGC1a acetyl inh	LGR2 inh	PAX8 reporter	SIRT5 block
CN1c2ccc(C3=CCCCC3)cc2[C@@H]2[C@@H](CCN2C(=O)C2CCCCC2)[C@@H]1CO	.	5	-15	.	33	18*
COc1ccc(CN(C)C[C@H]2Oc3ccc(NC(=O)CCCCCC(=O)Nc4ccccc4N)cc3CC(=O)N([C@@H](C)CO)C[C@H]2C)cc1	0	0	-13	-10	1	.
COc1cccc(NC(=O)N2C[C@@H](O)COC[C@@H]3O[C@@H](CC(=O)NCCCN4CCOCC4)CC[C@H]32)c1	3	.	2	2	.	.
C[C@H](CO)N1C[C@H](C)[C@H](CN(C)Cc2ccncc2)Oc2ncc(C#CC3CCCCC3)cc2C1=O	4	-10	5	12	.	-1
O=C(N/N=C/c1cccc(O)c1)NC1CCCCC1	-25*	-7	4	-2	-13	1
CO[C@@H]1CN(C)C(=O)c2ccc(NS(C)(=O)=O)cc2OC[C@@H](C)N(Cc2nccs2)C[C@H]1C	1	7	7	-2	8	20*
COc1cc(F)ccc1-c1cc(C(=O)NCc2ccc(C(F)(F)F)cc2)[nH]n1	-16	-10	-28	-18	-31	.
Cc1ccc(S(=O)(=O)N(C)C[C@H]2OCc3cn(nn3)CCCC(=O)N([C@@H](C)CO)C[C@@H]2C)cc1	4	-2	18	10	4	20*!
C[C@@H]1CN([C@H](C)CO)C(=O)c2cc(NS(=O)(=O)c3ccc(F)cc3)ccc2O[C@@H](C)CCCCO[C@H]1CN(C)C(=O)Nc1ccc(F)cc1	-4	-4	31	12	21	.
COc1ccc(C(=O)OCCN2CCCCC2)cc1	13	0	.	-43	-21	25*
O=C(NCc1ccccc1Cl)[C@H]1CCCN1C(=O)[C@H]1CCCN1C(=O)c1cccc2ccccc12	-23*	-15	.	-8	19	-4
COc1ccc(-c2[nH]nc3nc(N4CCN(C(=O)c5ccoc5)CC4)cc(C(F)(F)F)c23)cc1	-10	55*	-16	-7	34	0
CC(C)C#Cc1ccc2c(c1)O[C@H](CN(C)C(=O)c1cccc(F)c1)[C@@H](C)CN([C@H](C)CO)S2(=O)=O	-4	10	-4	4	.	5
Cc1cccc(/C=c2\s/c(=C\C(=O)C(C)(C)C)[nH]c2=O)c1	.	.	-9	-6	.	.
C[C@H]1CN([C@@H](C)CO)S(=O)(=O)c2ccc(C3=CCCC3)cc2O[C@@H]1CN(C)S(=O)(=O)c1ccc(F)cc1	1	11	-7	-26	.	4
COc1ccc(NC(=O)Nc2ccc3c(c2)C(=O)N([C@@H](C)CO)C[C@H](C)[C@H](CN(C)Cc2ccc(Cl)c(Cl)c2)O3)cc1	-1	13	8	10	.	19*
CCCC#Cc1ccc2c(c1)[C@@H]1[C@@H](CCN1S(=O)(=O)c1ccccc1C)[C@@H](CO)N2	-5	.	.	14	.	18*
Cc1onc(-c2c(Cl)cccc2Cl)c1C(=O)N1CCN(Cc2ccccc2)CC1	-11	3	11	2	1	2
O=C(C[C@H]1C[C@@H]2c3cc(NC(=O)c4cccnc4)ccc3O[C@@H]2[C@@H](CO)O1)NCCc1ccccc1	-2	1	5	7	-69	-4
O=[N+]([O-])c1ccc2nc(NN=Cc3ccc(O)cc3)sc2c1	-12*	-2	-17	105*	2	.
COc1ccc2nc(-c3ccc(Cl)cc3)cc(C(=O)O)c2c1	-33*	-49	8	-21	-35	-52
COc1cc(OC)c2c(-c3cccc(-c4ccc(NC(C)=O)cc4)c3)cc(=O)oc2c1	-14	46	18	4	79*	-5
CC(C)CC#Cc1ccc2c(c1)O[C@@H](CN(C)Cc1ccc(C(=O)O)cc1)[C@H](C)CN([C@@H](C)CO)S2(=O)=O	-3	4	3	-20	11	14
C[C@@H]1CN([C@@H](C)CO)C(=O)c2cc(Br)cnc2O[C@H]1CN(C)S(=O)(=O)c1ccc(F)cc1	-4	-12	0	10	.	-3
COc1ccc(-c2cc(C(=O)N(C)Cc3ccc(F)cc3)c3ccccc3n2)cc1OC	-28*	16	.	6	5	2
SMILES	Ecoli rRNA inh	EWS-Fli inh	PGC1a acetyl inh	LGR2 inh	PAX8 reporter	SIRT5 block
CCOC(=O)[C@]12CCCC=C1N(Cc1ccco1)C(=O)[C@H](CC(=O)N1CCN(C(=O)c3ccco3)CC1)C2	-3	0	.	-21	45	-14
CCCCC(=O)N1CCN(c2nc3ccc(Br)cc3s2)CC1	-20*	-34	8	-55	-67	-2
C[C@H](CO)N1C[C@H](C)[C@@H](CN(C)Cc2ccccc2)Oc2ccc(NC(=O)Cc3ccccc3)cc2CC1=O	0	4	.	-3	12	0
C[C@H]1CN([C@@H](C)CO)S(=O)(=O)c2ccc(C#CC(C)(C)O)cc2O[C@@H]1CN(C)C(=O)C1CC1	5	4	10	-6	.	.
N#C/C(=C\Nc1ccccc1SC(F)(F)F)c1nc(-c2ccc(F)cc2)cs1	9	-5	1	-4	8	19*
O=C(c1cc(COc2ccc(F)cc2Cl)on1)N1CC[C@@H]2CCCC[C@H]2C1	1	.	-2	2	-5	34*
Cc1ccc(OCC(=O)NCCCNC(=O)c2cnccn2)cc1C	3	8	.	-3	-5	-2
CCN(CC)CCN(C(=O)c1c(F)cccc1F)c1nc2cc(C)cc(C)c2s1	-31*	4	.	10	-15	-5
CC(=O)N[C@H]1CC[C@H](CC(=O)NCc2ccc(Cl)cc2)O[C@@H]1CO	1	8	-1	-36	-1	1
NC(=O)c1c(N)[nH]c(C(=O)c2ccccc2)c1-c1ccc(Cl)cc1Cl	-16	-9	.	-22	-28	.
Cc1cccc(OCC(=O)NNC(=O)C2CCCCC2C(=O)O)c1 (stereo not given)	14	-3	3	17	-7	37*
